Compound activity (PubChem BioAssay)
Only some compounds are listed: those with a hit (about 8.7% of all), similar ones and a draw of the others.
Vaccinia mCherry: inhibitors of vaccinia virus infection (mCherry reporter signal). Vaccinia virus mCherry reporter infection, fluorescence. Potency, µM (highest dose often 36.5 µM), most hits filed as inhibitors. hit rate 0.63% among 310,000; calls by dose curve; tested in A549 cells; also: nearly all actives have a fitted effect of over 35% in size
Pf growth 48h: P. falciparum growth inhibition at 48 hours (one generation) | P. falciparum luciferase growth in erythrocytes, 48 h | hit rate 5.9% among 310,000 | Potency, µM (titrated, usually from 28.7 µM), hits mostly inhibitors
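Luciferase-expressing parasites in RBCs, 2% Hct / 0.1% parasitemia final; RPMI 1640 + 0.5% Albumax; 37 C, 5% CO2, one generation; luminescence read-out, lower signal = inhibition.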
AMA1-RON2 inh: inhibitors of Plasmodium falciparum AMA1-RON2 interaction | AlphaScreen AMA1-biotinylated RON2 peptide binding | Potency, µM (titrated, usually from 58.2 µM), most hits filed as inhibitors | hit rate 0.2% among 360,000 | AID 720542; also: nearly all actives have a fitted effect of over 45% in size
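AMA1 (3D7) with his tag at 25 nM final met compounds first, then biotinylated RON2 peptide at 25 nM; detection used donor plus acceptor beads, 10 µg/mL apiece, read by AlphaScreen after 30 min at room temperature.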
Pf growth 96h: inhibits malaria parasite growth, 96 h | P. falciparum luciferase reporter growth, 96 h | Potency, µM (titrated, usually from 28.7 µM), usual class: inhibitors | hit rate 6.9% among 320,000 | AID 504834
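Readout is luminescence from an integrated firefly luciferase in P. falciparum. Red cells, 2% hematocrit and 0.05% parasitemia final, were cultured with compound through two parasite generations (96 hours) at 37 C, 5% CO2.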
Vaccinia Venus: vaccinia inhibition (Venus reporter) | AID 720580 | hit rate 0.46% among 330,000 | Potency, µM (series often up to 36.5 µM), most hits filed as inhibitors | Vaccinia virus Venus reporter expression, fluorescence; calls by dose curve; tested in A549 cells; also: nearly all actives have a fitted effect of over 30% in size
A number is an active result; i = inactive; ? = inconclusive; nt = no result given; ! = repeats disagree; [ ] = dose if it differs, or a comment. Unless noted, calls follow the shape of the dose curve; as a rule, active = well fitted curve in the direction sought with a large enough effect; inconclusive = small, poorly fitted or top-dose-only effect, or another doubt; inactive = no such curve, though single readings can be large; an effect the other way counts as inactive or inconclusive.

SMILES | Vaccinia mCherry | Pf growth 48h | AMA1-RON2 inh | Pf growth 96h | Vaccinia Venus
Cc1ccc(C2=NC3(CCCC3)NC2=S)cc1 | i | i | i | i | i
O=C(c1cc(-c2cccnc2)nc2ccccc12)N1CCCc2ccccc21 | ? | ? | i | 10µM | i
COCCn1nnnc1C(c1ccccc1)N1CCN(c2ccccc2)CC1 (stereo not given) | nt | i | ? | ? | nt
CN(C)c1ccc(NC(=O)CSc2nc3ccccc3c(=O)n2CC2CCCO2)cc1 (stereo not given) | i | i | i | 4.1µM | i
CCCCCNCc1ccc(Cl)cc1 | i | i | i | i | i
CC1=Nc2ccccc2/C1=C(/C)c1c(C)[nH]c2ccccc12 | i | nt | nt | nt | i
Cn1c(Oc2ccc(F)cc2)nc2c1c(=O)n(Cc1ccccc1Cl)c(=O)n2C | i | nt | nt | nt | i
CCOc1ccc(Nc2nc(N)nc(CSC(=S)N3CCN(c4ccccc4)CC3)n2)cc1 | i | 12µM | i | 13µM | i
CSC1=NCCN1C(=O)C12CC3CC(CC(C3)C1)C2 | i | 9.3µM | i | ? | i
COc1ccccc1NC(=O)C12CC3CC(C1)CC(c1ccc(C)cc1)(C3)C2 | nt | 0.66µM | i | i | nt
O=C(Nc1ccc(-c2nc3cc(NC(=O)c4ccc(Cl)cc4)ccc3o2)cc1)c1ccc(Cl)cc1 | i | nt | nt | nt | i
Cc1cc(N/N=C/c2ccc(N(C)C)cc2)c2ccccc2n1 | nt | i | i | i | nt
COc1cc(OC)cc(C2=NC3(CCC(C)CC3)NC2=S)c1 (stereo not given) | i | 10.4µM | i | i | i
COc1cc(NC(=O)COc2ccc(Cl)cc2)ccc1-c1cc2ccccc2oc1=O | ? | ? | i | 4.1µM | i
Cc1cccc(NC(=O)C(=O)NCCc2csc(-c3ccc(F)cc3)n2)c1C | i | nt | nt | nt | i
CCCn1nc(C(=O)N2CCN(S(=O)(=O)c3ccc(C)c(C)c3)CC2)c2ccccc2c1=O | nt | 11.7µM | i | ? | nt
COc1ccc(S(=O)(=O)N(C)c2ccc(C(=O)N3CCN(c4ccccc4)CC3)cc2)cc1OC | ? | 15µM | i | ? | i
C=CCn1c2ccccc2c(=O)c2cc(C#Cc3cc(OC)cc(OC)c3)ccc21 | i | 12µM | i | ? | i
COc1ccc2cc(CCNC(=O)c3cc4ccccc4o3)c(=O)[nH]c2c1 | nt | i | i | 1.5µM | nt
COC1=C(Nc2ccc(OC)cc2)C(=O)c2ccccc2C1=O | ? | 2.3µM | 13µM | ? | ?
CC(C)COC(=O)CCn1[nH]c(=O)c2ccccc2c1=O | nt | nt | i | i | nt
CCOC(=O)c1c(C)oc2nc(C)nc(NCc3ccc(OC)cc3)c12 | i | nt | nt | nt | i
CCCN(CCC)S(=O)(=O)c1ccc(C(=O)Nc2nnc(COC)o2)cc1 | ? | 14.7µM | i | i | i
COc1ccc(CN(C(=O)c2snc(C(N)=O)c2N)C(C(=O)NC(C)(C)C)c2ccco2)cc1 (stereo not given) | nt | ? | i | 9.3µM | nt
Cc1ccc(C(=O)c2cn(Cc3ccc(F)cc3)c3nc(C)ccc3c2=O)cc1 | i | nt | nt | nt | i
SMILES | Vaccinia mCherry | Pf growth 48h | AMA1-RON2 inh | Pf growth 96h | Vaccinia Venus
COc1ccccc1N1CCN(C(c2ccccc2)c2nnnn2Cc2ccccc2)CC1 (stereo not given) | i | nt | nt | nt | i
CCOC(=O)c1cc(OC(=O)c2ccc(OC)c(OC)c2)n(-c2ccccc2)n1 | i | nt | nt | nt | i
COc1ccccc1N1CCN(C(c2ccc(N(C)C)cc2)c2nnnn2CCc2ccccc2)CC1 (stereo not given) | i | 9.3µM | 20µM | ? | i
CCCCCCc1cc2cc(C(=O)OCC)c(=O)oc2cc1O | nt | 1.7µM | i | 1.5µM | nt
Oc1sc(C=Nc2ccc(F)cc2)c2ccccc12 | nt | 4.65µM | i | 3.29µM | nt
Cc1c(C(=O)N2CCCCC2)sc2ncnc(NCCc3ccccn3)c12 | i | nt | nt | nt | i
CS(=O)(=O)c1cccc(C(=O)Nc2ccc(S(=O)(=O)N3CCCCC3)cc2)c1 | i | ? | i | 9.28µM | i
Cc1ccccc1OCCCSc1nc2ccccc2[nH]1 | i | i | i | 10µM | i
CCN(CC)S(=O)(=O)c1cccc(C(=O)OCc2cc(=O)n3nc(C)sc3n2)c1 | nt | i | i | 5.22µM | nt
O=C(C[C@@H]1C/C=C/CC[C@H](Cc2ccc(F)cc2)C(=O)OC[C@@H](Cc2ccccc2)NC1=O)N[C@H](CO)Cc1ccccc1 | 10µM | nt | i | nt | 14µM
COC(=O)c1ccc(C(=O)NC2CCCc3c2cnn3-c2ccccc2F)nc1 (stereo not given) | nt | i | i | ? | nt
CN(C)c1ccc(CNC(=O)C2Cc3c(-c4ccccc4Oc4ccccc4)ccnc3O2)cc1 (stereo not given) | i | nt | 10µM | nt | i
CCCc1n(CC(O)COCc2ccccc2)c2ccccc2[n+]1C (stereo not given) | i | 3.3µM | i | i | i
CCOc1cc(C(=O)OCc2cc(=O)n3nc(CC)sc3n2)cc(OCC)c1OCC | i | nt | nt | nt | i
COc1cccc(NC(=O)CN(C)CC(=O)c2c(C)[nH]c3ccccc23)c1 | nt | ? | i | 12µM | nt
CCN1CCN(c2ccc(S(=O)(=O)N3CCOCC3)cc2NC(=O)C(C)Oc2cccc(Cl)c2)CC1 (stereo not given) | i | 10µM | i | ? | i
CCc1ccccc1NC(=O)c1cc(S(=O)(=O)N(C)C)ccc1N1CCCC1 | i | ? | i | ? | i
COc1ccc(CNC(=O)C2CCN(C(=O)c3csc(Nc4ccc(C)cc4)n3)CC2)cc1 | ? | 8.3µM | i | i | i
CC(Nc1nc(=S)nc(Nc2ccc(F)cc2)[nH]1)c1ccccc1 (stereo not given) | nt | 11.7µM | i | 10.4µM | nt
CCn1ccc2c(OCC(=O)NCc3ccc(C)cc3)cccc2c1=O | i | nt | nt | nt | i
CC(=O)Nc1cccc(NC(=O)CSc2ccc(-c3cccnc3)nn2)c1 | ? | ? | i | i | i
CCN(CC)C(=O)CSc1nc2ccccc2c(=O)n1CC1CCCCC1 | nt | 4.15µM | i | ? | i
Cc1ccc2c(c1)-c1onc(C(=O)N3CCN(c4cc(Cl)ccc4C)CC3)c1CO2 | i | nt | nt | nt | i
Cc1cc(C2=NNC(=NCc3ccccc3)SC2)c(C)n1-c1c(C)n(C)n(-c2ccccc2)c1=O | i | 12µM | i | ? | i
COc1ccc(N2CC(NC(=O)C3CCCCC3)CC2=O)cc1OC (stereo not given) | i | nt | nt | nt | i
COC(=O)C1CCN(Cc2ccc3c(c2)CN(C(=O)C(C)N2CCOCC2)CCO3)CC1 (stereo not given) | i | nt | nt | nt | i
COc1cccc(/C=C/c2ccnc3ccccc23)c1OC | i | nt | nt | nt | i
O=C(CSc1ncc(-c2ccccc2)[nH]1)Nc1cccc(C(F)(F)F)c1 | i | nt | nt | nt | i
Cc1ccc(O)c(-c2cc(C(=O)Nc3ccc(S(=O)(=O)N4CC(C)OC(C)C4)cc3)[nH]n2)c1 (stereo not given) | nt | 0.52µM | i | i | nt
CCOC(=O)C(C)NC(=O)C1CCN(c2ncnc3c2nc2n3CCCCC2)CC1 (stereo not given) | i | nt | nt | nt | i
